# Screening results (PubChem)
# PI5P4Ka inh – qHTS for Inhibitors of phosphatidylinositol 5-phosphate 4-kinase (PI5P4K). Phosphatidylinositol 5-phosphate 4-kinase type-2 alpha (Homo sapiens), P48426. PI5P4Kalpha enzyme, ADP-Glo luminescence, 60 min; stronger effect = lower value. max response, %. 330,000 tested, 1.2% active; active = max response of -50% or lower; inconclusive = between -30% and -50%; inactive = -30% or higher; also: value at the top dose of about 77 µM; % is scaled to controls: 0 for no effect and ±100 for the full control effect
#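 Compounds were pin-transferred onto PI5P4Kalpha and substrate in HEPES pH 7.4 buffer with EGTA, CHAPS and 5% DMSO. ATP (5 microM final) started the reaction, which ran 60 minutes at room temperature before ADP-Glo detection.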
# PLK1 PBD block – qHTS for Inhibitors of PLK1-PDB (polo-like kinase 1 - polo-box domain): Primary Screen | Potency, µM, for inactives: max response, negative = inhibition, most hits filed as inhibitors | Plk1 PBD binding of FITC phosphopeptide, fluorescence polarization | 360,000 tested, 2.8% active | Serine/threonine-protein kinase PLK1 (Homo sapiens), P53350; also: potency is read from the fitted curve at half-maximal effect; series mostly up to about 57 µM; % is scaled to controls: 0 for no effect and ±100 for the full control effect; nearly all actives have a fitted effect of over 65% in size
# JMJD2A Tudor inh – qHTS Assay for Inhibitors of JMJD2A-Tudor Domain. AlphaScreen JMJD2A-Tudor / H3K4me3 peptide binding. Potency, µM (highest dose often 114 µM), for inactives: at the highest dose activity change, negative = inhibition, hits mostly inhibitors. 390,000 tested, 4.4% active. AID 504339, 2011; also: potency is read from the fitted curve at half-maximal effect; % is scaled to controls: 0 for no effect and ±100 for the full control effect; nearly all actives have a fitted effect of over 50% in size
# BAZ2B inh – qHTS Assay for Inhibitors of BAZ2B | Bromodomain adjacent to zinc finger domain protein 2B (Homo sapiens), Q9UIF8 | 360,000 tested, 4.4% active | AID 504333, 2011 | Potency, µM (highest dose often 114 µM), for the others: top-dose activity change, negative = inhibition, most hits filed as inhibitors | AlphaScreen BAZ2B-H3K14Ac peptide displacement; also: potency is read from the fitted curve at half-maximal effect; % is scaled to controls: 0 for no effect and ±100 for the full control effect; nearly all actives have a fitted effect of over 60% in size
#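 Multi-concentration screen (max 110 uM) measuring displacement of acetylated histone H3 peptide from BAZ2B by AlphaScreen, using 50 nM protein, 50 nM peptide and 10 ug/mL streptavidin donor plus Ni-chelate acceptor beads.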
# HP1b binding inh – HTS for Inhibitors of HP1-beta Chromodomain Interactions with Methylated Histone Tails; Potency, µM (series often up to 114 µM), for the others: at the top dose activity change, negative = inhibition, most hits filed as inhibitors; AlphaScreen HP1-beta / biotin-H3K9me3 peptide binding; 390,000 tested, 0.56% active; also: potency is read from the fitted curve at half-maximal effect; nearly all actives have a fitted effect of over 70% in size
#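 HP1-beta protein (50 nM final) preincubated 30 min at room temperature with biotinylated H3(1-18)K9me3 peptide (50 nM) in PBS pH 7.4, 0.01% Tween-20, then compound added for 30 min. AlphaScreen streptavidin donor/nickel chelate acceptor beads (10 ug/mL final), 30 min dark, luminescence read.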
# KAT2A inh – qHTS Assay for Inhibitors of GCN5L2; AID 504327, 2011; 390,000 tested, 0.21% active; Potency, µM (doses to about 58.9 µM), without a hit: at the highest dose activity change, negative = inhibition, actives largely listed as inhibitors; GCN5L2 HAT assay, ThioGlo1 CoA-SH fluorescence; also: potency is read from the fitted curve at half-maximal effect; % is scaled to controls: 0 for no effect and ±100 for the full control effect
#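 GCN5L2 (20nM final) in 50mM HEPES, 0.1mM EDTA pH 7.5, 0.01% Tween-20 was preincubated 15 min at room temperature with compound, then given ThioGlo1 (50uM), H3(1-25) peptide (75uM) and acetyl-CoA (70uM); CoA-thiol fluorescence (Ex340/Em540) was read at 0 and 20 min.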
# The depositor's hits bear a star; ? = inconclusive; · = no result given; [ ] = dose if it differs, or a comment. Shown are actives, neighbours in structure and some others; about 7% of the full set was active somewhere. Unless noted, calls follow the shape of the dose curve; as a rule, active = well fitted curve in the direction sought with a large enough effect; inconclusive = small, poorly fitted or top-dose-only effect, or another doubt; inactive = no such curve, though single readings can be large; an effect the other way counts as inactive or inconclusive.
SMILES,PI5P4Ka inh,PLK1 PBD block,JMJD2A Tudor inh,BAZ2B inh,HP1b binding inh,KAT2A inh
COCCNCCCOc1ccc(Br)cc1Cl,7.3,-9.8%,3.16µM*,?,?,0.7%
CC(C)Cn1c(N)c(C(=O)COC(=O)c2cc(-c3ccco3)nc3ccccc23)c(=O)n(C)c1=O,-97.1*,?,39.8µM*,79.4µM*,?,?
CCn1c(CSc2nc3ccccc3s2)n[nH]c1=S,·,-14.4%,11.2µM*,-24.2%,-6.5%,0.0%
COc1cc(CNc2cccc(C(=O)O)c2)cc(Br)c1OCC(=O)NC(C)(C)C,1.2,-10.0%,-15.4%,-29.6%,4.6%,-13.1%
Cc1ccnc2nc(C(=O)Nc3nccs3)nn12,-0.3,1.4%,10µM*,?,27.5%,1.5%
CCN(CC)C(=S)SCC(=O)Nc1ccc(F)cc1,0.0,-28.2%,22.6%,3.8%,58.8%,3.55µM*
CC(=O)c1ccc(N2CCN(C(=O)NCc3noc4ccc(C)cc34)CC2)cc1,·,·,-20.5%,-32.5%,1.1%,-3.4%
CCOc1ccccc1O[C@H](c1ccccc1)[C@H]1CNCCO1,12.9,-20.9%,-24.5%,-13.8%,23.1%,-6.3%
O=C(/C=C/c1ccc([N+](=O)[O-])cc1)/C=C/c1ccco1,·,·,·,28.2µM*,·,-21.3%
COc1ccccc1CNC(=O)Cn1ncc2c(=O)oc3ccc(C)cc3c21,·,·,-6.3%,-14.1%,53.6%,-5.2%
Clc1ccc(OCCn2cnc3ccccc32)cc1,?,2.99µM*,?,3.1%,3.5%,-1.5%
N#Cc1ccccc1S(=O)(=O)N1CCN(C(=O)C2CCCCC2)CC1,7.1,-18.5%,-3.9%,·,14.1%,-4.4%
COc1ccc(CCNc2nc3ccccc3n3nnnc23)cc1OC,-0.9,-0.5%,-9.0%,-5.2%,32.0%,-14.9%
CC(C(=O)Nc1ccccc1C(=O)N1CCOCC1)N(c1ccc(Cl)cc1)S(C)(=O)=O (stereo unspecified),?,2.99µM*,11.2µM*,-13.9%,?,-6.7%
Cc1ccccc1OCC(=O)Nc1ccccc1C(=O)OCc1cc(=O)n2c(C)csc2n1,·,·,7.3%,-3.9%,16.8%,12.0%
C=CCC(CC(O)COCCC)C(=O)NNC(=S)Nc1ccccc1 (stereo unspecified),0.7,?,-23.8%,-18.5%,-15.1%,-5.5%
O=C1CC(c2ccco2)Sc2ccccc2N1 (stereo unspecified),-4.5,-18.2%,-26.0%,-17.5%,19.3%,-12.5%
Cc1ccc(NC(=O)CN2CCOCC2)cc1Cl,3.2,-18.3%,-12.0%,1.7%,28.1%,10.5%
CC(=O)c1c(-c2ccccc2)[nH]c2ccccc12,12.1,-11.5%,-6.1%,-5.1%,47.2%,-7.8%
Oc1cc2c(cc1C(c1ccc(Br)cc1)N1CCCC1)OCO2 (stereo unspecified),-102.3*,1.5µM*,7.94µM*,39.8µM*,15.8µM*,-4.7%
C=CCn1c(SCC(C)=O)nc2scc(-c3ccco3)c2c1=O,-55.3*,?,50.1µM*,44.7µM*,?,?
COC(=O)c1sc(N)nc1C(C)(C)C,5.4,-4.3%,-14.9%,29.7%,9.3%,-6.3%
Cc1ccc(C(=O)CCC(=O)Nc2ncccc2O)cc1,-2.4,-3.3%,?,79.4µM*,5.7%,-1.0%
CC(C)C(=O)Nc1cccc(NC(=S)NC(=O)c2ccc(Cl)cc2)c1,·,-0.3%,-22.4%,-28.3%,6.3%,?
Cc1ccccc1-n1c(C)cc(/C=C(\C#N)C(=O)NCC2CCCO2)c1C (stereo unspecified),0.2,-8.9%,0.4%[57.1 µM],-38.5%,5.3%,-10.1%
